Consider three compounds from PubChem BioAssay (EPA / NIEHS).

The nature of experiment [1]: ATG_E_Box_CIS: Attagene CIS-FACTORIAL HepG2 Assay for human Enhancer Box (E-box) (AID 2282936). The following applies: HepG2 E-box cis-reporter transcription, actives raise or lower the signal. Summed up: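 Cells: HepG2 (human liver), transient MRTU transfection. Exposure 24 h. RNA → oligo(dT) RT → PCR → 6-FAM label → HpaI → CE. Activity fitted both directions relative to DMSO.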

Experiment [2] is described as follows: ATG_M_61_CIS: Attagene CIS-FACTORIAL HepG2 Assay for M61 Transcription Factor (Internal Marker) (AID 2282937). Particulars: HepG2 Attagene CIS-FACTORIAL M61 internal marker reporter; actives raise or lower the signal. In a few lines: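 Human liver HepG2, transient MRTU transfection (cis promoter elements), 24 h compound. Total RNA → oligo(dT) RT → PCR → FAM label → HpaI → CE. Internal background marker; bidirectional fitting, DMSO = baseline.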

The nature of experiment [3]: ATG_EGR_CIS: Attagene CIS-FACTORIAL HepG2 Assay for human Early Growth Response 1 (EGR1) (AID 2282938). The following applies: HepG2 Attagene CIS-FACTORIAL EGR reporter mRNA; actives raise or lower the signal. In a few lines: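 Transient transfection of human HepG2 with multiple cis-regulated reporter units, chemical exposure 24 h, total RNA isolated. Reverse transcription, PCR, fluorescent labelling and capillary electrophoresis quantify reporter transcripts; activity fitted bidirectionally against DMSO.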

Experiment [4] in a line: ATG_M_19_CIS: Attagene CIS-FACTORIAL HepG2 Assay for M19 Transcription Factor (Internal Marker) (AID 2282939). The following applies: HepG2 Attagene CIS-FACTORIAL M19 internal marker reporter; actives raise or lower the signal. In a few lines: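 Following a 24 h exposure, RNA from transfected HepG2 cells was reverse-transcribed, PCR-amplified with reporter-specific primers, end-labelled with 6-FAM and HpaI-digested before capillary separation. Values represent gain or loss versus DMSO.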

A short description of experiment [5]: ATG_Ets_CIS: Attagene CIS-FACTORIAL HepG2 Assay for human Erythroblast Transformation Specific (ETS) (AID 2282941). Particulars: HepG2 ETS cis-reporter transcription, actives raise or lower the signal. In a few lines:
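HepG2 cells transfected with multiple cis-regulated reporter units measuring endogenous ETS-driven transcription, 24 h after dosing. Reporter mRNA quantified by RT-PCR with capillary electrophoresis; bidirectional fit relative to DMSO.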

Experiment [6] concerns the target Hepatocyte nuclear factor 3-beta (Homo sapiens) (UniProt Q9Y261). In words: ATG_FoxA2_CIS: Attagene CIS-FACTORIAL HepG2 Assay for human Forkhead box A2 (FOXA2) (AID 2282942). The following applies: HepG2 cis-reporter transcription factor activity, 24 h; actives raise or lower the signal. In a few lines: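 Transient MRTU transfection of HepG2 liver cells; 24 h treatment; total RNA → oligo(dT) RT → PCR → FAM primer extension → HpaI cut → CE. Bidirectional fit vs DMSO.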

The nature of experiment [7]: ATG_FoxO_CIS: Attagene CIS-FACTORIAL HepG2 Assay for human Forkhead box O (FoxO) (AID 2282943). Particulars: HepG2 Attagene cis-reporter, FoxO element, mRNA; actives raise or lower the signal. In a few lines: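 HepG2, transient MRTU transfection (cis element, endogenous TFs). Dose 24 h. TriZol RNA → oligo(dT) RT → PCR → 6-FAM primer extension → HpaI cut → CE. Gain/loss vs DMSO.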

Experiment [8] in a line: ATG_GATA_CIS: Attagene CIS-FACTORIAL HepG2 Assay for human GATA Binding Protein (AID 2282944). The following applies: HepG2 GATA cis-element reporter, Attagene multiplex mRNA; actives raise or lower the signal. In a few lines: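 DMSO serves as negative control and baseline for bidirectional fitting of reporter mRNA changes. HepG2 cells bearing transiently transfected cis-promoter reporters were exposed 24 h; transcripts detected via RT-PCR and capillary electrophoresis.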

Experiment [9] can be described thus: ATG_GLI_CIS: Attagene CIS-FACTORIAL HepG2 Assay for human Zinc Finger Protein GLI1 (AID 2282945). Particulars: HepG2, Attagene cis-factorial reporter mRNA, GLI element; actives raise or lower the signal. In a few lines: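 Bidirectional curve fits relative to DMSO, using reporter mRNA levels from RT-PCR plus capillary electrophoresis. Cells were HepG2 transiently carrying cis-regulated reporter constructs, harvested 24 h after dosing.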

In experiment [10] the target is Bile acid receptor (Homo sapiens) (UniProt Q96RI1). Kind of experiment: ATG_IR1_CIS: Attagene CIS-FACTORIAL HepG2 Assay for human Nuclear Receptor Subfamily 1 Group H Member 4 (NR1H4), IR1 submotif (AID 2282946). Particulars: IR1 reporter transcription, actives raise or lower the signal. In a few lines:
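Cells (human HepG2) carry transiently transfected cis-promoter reporter transcription units. Compounds are incubated 24 h, total RNA is reverse-transcribed and amplified, and labelled fragments are resolved by capillary electrophoresis. Curves use DMSO as baseline.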

Experiment [11] can be described thus: ATG_GRE_CIS: Attagene CIS-FACTORIAL HepG2 Assay for human Glucocorticoid Response Elements (GRE) (AID 2282947). The following applies: HepG2 GRE cis-reporter, Attagene multiplex mRNA; actives raise or lower the signal. Summed up: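 Transient MRTU transfection of human HepG2 liver cells; cis-regulated reporters report endogenous factors. 24 h dosing → RNA isolation → RT-PCR → 6-FAM primer extension → HpaI cut → CE fragment analysis. Bidirectional fit, DMSO negative control.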

Experiment [12] is described as follows: ATG_ISRE_CIS: Attagene CIS-FACTORIAL HepG2 Assay for human Interferon Regulatory Factor 1 (IRF1) binding to an Interferon-Stimulated Response Element (ISRE) (AID 2282948). The following applies: HepG2 ISRE cis-reporter (Attagene), mRNA transcription readout; actives raise or lower the signal. In a few lines: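 Transiently transfected HepG2 cells carrying cis-element reporter units, dosed 24 hours. Reporter mRNA quantified by RT-PCR, fluorescent primer extension, HpaI digestion and capillary electrophoresis. Bidirectional fitting relative to DMSO.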

The nature of experiment [13]: ATG_M_32_CIS: Attagene CIS-FACTORIAL HepG2 Assay for M32 Transcription Factor (Internal Marker) (AID 2282949).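 Also: background control marker of the multiplexed CIS panel rather than a real target.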 Particulars: HepG2 Attagene cis-factorial M32 reporter, mRNA; actives raise or lower the signal. In a few lines: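 HepG2 cells transiently transfected with multiplexed cis-regulated reporter units, dosed 24 h. Reporter mRNA quantified by RT-PCR, 6-FAM labelling, HpaI digestion and capillary electrophoresis; bidirectional fit vs DMSO.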

A short description of experiment [14]: ATG_M_06_CIS: Attagene CIS-FACTORIAL HepG2 Assay for M06 Transcription Factor (Internal Marker) (AID 2282950). Particulars: HepG2 Attagene CIS-FACTORIAL M06 internal marker reporter; actives raise or lower the signal. In a few lines:
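Fluorescence-labelled RT-PCR products from cis-promoter reporter units, cut with HpaI and resolved by capillary electrophoresis, give the signal. Cells are human HepG2, dosed for 24 h. Serves as background control, fitted relative to DMSO.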

Experiment [15] has as its target Hypoxia-inducible factor 1-alpha (Homo sapiens) (UniProt Q16665). In words: ATG_HIF1a_CIS: Attagene CIS-FACTORIAL HepG2 Assay for human Hypoxia Inducible Factor 1 (HIF1A) (AID 2282951). The following applies: HepG2 Attagene cis-factorial HIF1a reporter transcription; actives raise or lower the signal. Summed up:
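Transient MRTU transfection of human HepG2 liver cells, 24 h compound treatment, then total RNA isolation, oligo(dT) reverse transcription, PCR amplification, fluorescent labelling and capillary electrophoresis of reporter fragments. Gain or loss relative to DMSO.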

Experiment [16] deals with Hepatocyte nuclear factor 6 (Homo sapiens) (UniProt Q9UBC0). Kind of experiment: ATG_HNF6_CIS: Attagene CIS-FACTORIAL HepG2 Assay for human Hepatocyte Nuclear Factor 6 (HNF6) (AID 2282952). The following applies: HepG2 Attagene cis-factorial HNF6 reporter transcription; actives raise or lower the signal. In a few lines:
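HepG2 cells transiently transfected with cis-element-driven multiplexed reporter units measuring endogenous transcription factor activity. After 24 h exposure, reporter mRNA quantified by RT-PCR, FAM-labelled fragments and capillary electrophoresis; bidirectional fitting versus DMSO.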

The nature of experiment [17]: ATG_MRE_CIS: Attagene CIS-FACTORIAL HepG2 Assay for human Metal Responsive Element (MRE) (AID 2282954). Particulars: HepG2 MRE cis-reporter transcription, Attagene multiplex; actives raise or lower the signal. Summed up:
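Transient MRTU transfection of HepG2 (FuGene 6); 24 h dosing; total RNA → oligo(dT) RT, PCR, 6-FAM primer extension, HpaI cut, CE. Bidirectional fit vs DMSO.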

In experiment [18] the target is Paired box protein Pax-6 (Homo sapiens) (UniProt P26367). Kind of experiment: ATG_Pax6_CIS: Attagene CIS-FACTORIAL HepG2 Assay for human Paired Box 6 (PAX6) (AID 2282956). The following applies: HepG2 CIS-FACTORIAL PAX6 reporter transcription, RNA readout; actives raise or lower the signal. In a few lines:
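HepG2 cells transiently transfected with cis-promoter-driven multiplexed reporter units sensing endogenous transcription factor activity; 24 h chemical exposure. Reporter mRNA quantified by RT-PCR, 6-FAM labelling, HpaI digestion and capillary electrophoresis; bidirectional fit versus DMSO baseline.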

Experiment [19] can be described thus: ATG_PBREM_CIS: Attagene CIS-FACTORIAL HepG2 Assay for human Phenobarbital-responsive Enhancer Module (PBREM) (AID 2282955). The following applies: HepG2 PBREM cis-reporter, Attagene multiplexed transcription; actives raise or lower the signal. In a few lines: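 Endogenous transcription factors in human liver HepG2 cells drive a PBREM cis-element reporter, whose transcript level after 24 h treatment is quantified by RT-PCR with capillary electrophoresis; activity fitted in both directions against DMSO.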

For experiment [20], the target named is Heat shock factor protein 1 (Homo sapiens) (UniProt Q00613). Kind of experiment: ATG_HSE_CIS: Attagene CIS-FACTORIAL HepG2 Assay for human Heat Shock Transcription Factor 1 (HSE) (AID 2282953). The following applies: HepG2 HSE cis-reporter, Attagene RNA transcription; actives raise or lower the signal. In a few lines: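 After a 24 h incubation with test chemical, transfected HepG2 cells were harvested for RNA; reporter transcripts were measured by RT-PCR and capillary electrophoresis. Values reflect gain or loss of signal relative to DMSO.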

Some compounds were tested as several samples or in several runs, with calls that do not always agree. Activity calls are given as the source filed them. The calls were made as follows: active = hit-call score of the fitted dose curve at least 0.9, where 1 is the maximum; inactive = score below 0.9.

Bile acid receptor (Homo sapiens), sequence (Q96RI1 whole entry, looked up, the tested form may be a part): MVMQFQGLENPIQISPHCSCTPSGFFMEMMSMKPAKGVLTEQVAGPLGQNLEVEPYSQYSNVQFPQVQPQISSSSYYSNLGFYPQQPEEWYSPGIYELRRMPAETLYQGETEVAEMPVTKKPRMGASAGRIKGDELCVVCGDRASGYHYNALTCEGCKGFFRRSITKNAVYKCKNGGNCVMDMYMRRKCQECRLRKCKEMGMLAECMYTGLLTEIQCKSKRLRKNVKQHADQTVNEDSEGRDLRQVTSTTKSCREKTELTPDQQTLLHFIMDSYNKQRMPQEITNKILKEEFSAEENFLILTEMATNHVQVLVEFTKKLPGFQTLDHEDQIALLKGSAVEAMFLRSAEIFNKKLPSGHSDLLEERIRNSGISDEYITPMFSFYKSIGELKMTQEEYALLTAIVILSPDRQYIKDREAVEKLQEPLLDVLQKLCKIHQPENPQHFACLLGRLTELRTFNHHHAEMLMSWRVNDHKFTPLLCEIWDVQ
Hepatocyte nuclear factor 6 (Homo sapiens), sequence (Q9UBC0 whole entry, looked up, the tested form may be a part): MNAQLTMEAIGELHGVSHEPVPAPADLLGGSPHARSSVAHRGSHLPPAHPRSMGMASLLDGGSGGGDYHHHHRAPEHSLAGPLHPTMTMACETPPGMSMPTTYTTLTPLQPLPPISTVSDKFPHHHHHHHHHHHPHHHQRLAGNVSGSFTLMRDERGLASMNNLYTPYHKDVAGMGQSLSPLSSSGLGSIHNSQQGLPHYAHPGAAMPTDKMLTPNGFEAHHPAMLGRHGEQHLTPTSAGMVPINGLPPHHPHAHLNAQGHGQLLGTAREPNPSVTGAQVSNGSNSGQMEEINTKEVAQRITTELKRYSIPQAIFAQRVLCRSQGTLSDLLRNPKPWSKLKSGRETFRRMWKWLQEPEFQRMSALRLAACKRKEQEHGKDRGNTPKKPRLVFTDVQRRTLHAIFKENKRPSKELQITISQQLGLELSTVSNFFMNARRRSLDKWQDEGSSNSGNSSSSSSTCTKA
Paired box protein Pax-6 (Homo sapiens), sequence (P26367 whole entry, looked up): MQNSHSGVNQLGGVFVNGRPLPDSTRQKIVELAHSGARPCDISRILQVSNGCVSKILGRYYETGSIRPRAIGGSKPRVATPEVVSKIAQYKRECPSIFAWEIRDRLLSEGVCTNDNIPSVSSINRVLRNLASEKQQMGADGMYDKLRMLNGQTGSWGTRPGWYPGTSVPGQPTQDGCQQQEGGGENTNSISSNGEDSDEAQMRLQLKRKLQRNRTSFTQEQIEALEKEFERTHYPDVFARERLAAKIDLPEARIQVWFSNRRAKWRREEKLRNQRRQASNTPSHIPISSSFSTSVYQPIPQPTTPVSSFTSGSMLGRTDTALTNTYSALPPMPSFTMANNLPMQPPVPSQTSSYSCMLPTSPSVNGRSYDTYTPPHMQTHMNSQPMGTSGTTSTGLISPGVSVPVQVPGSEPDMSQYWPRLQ
Hypoxia-inducible factor 1-alpha (Homo sapiens), sequence (Q16665 whole entry, looked up, the tested form may be a part): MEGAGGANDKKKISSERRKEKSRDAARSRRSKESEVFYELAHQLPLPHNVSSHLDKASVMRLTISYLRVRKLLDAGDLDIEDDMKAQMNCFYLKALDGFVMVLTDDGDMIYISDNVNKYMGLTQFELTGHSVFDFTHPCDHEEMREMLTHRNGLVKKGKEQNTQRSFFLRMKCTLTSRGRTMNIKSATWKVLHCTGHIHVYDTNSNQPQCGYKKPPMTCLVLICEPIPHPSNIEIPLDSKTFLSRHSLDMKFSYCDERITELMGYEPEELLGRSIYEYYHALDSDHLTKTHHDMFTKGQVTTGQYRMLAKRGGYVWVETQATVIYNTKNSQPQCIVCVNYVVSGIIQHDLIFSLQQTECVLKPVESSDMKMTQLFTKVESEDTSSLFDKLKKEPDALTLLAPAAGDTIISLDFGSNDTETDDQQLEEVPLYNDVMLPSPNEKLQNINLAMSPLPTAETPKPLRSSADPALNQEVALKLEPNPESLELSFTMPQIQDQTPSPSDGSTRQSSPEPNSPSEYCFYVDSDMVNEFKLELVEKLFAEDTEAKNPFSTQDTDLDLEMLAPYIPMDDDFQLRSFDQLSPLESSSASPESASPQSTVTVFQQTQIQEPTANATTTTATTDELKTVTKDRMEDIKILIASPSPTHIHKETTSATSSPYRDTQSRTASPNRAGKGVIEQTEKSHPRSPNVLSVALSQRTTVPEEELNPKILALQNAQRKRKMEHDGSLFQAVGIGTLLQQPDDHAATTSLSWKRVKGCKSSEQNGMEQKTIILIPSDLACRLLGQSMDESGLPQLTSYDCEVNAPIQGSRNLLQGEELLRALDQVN
Hepatocyte nuclear factor 3-beta (Homo sapiens), sequence (Q9Y261 whole entry, looked up): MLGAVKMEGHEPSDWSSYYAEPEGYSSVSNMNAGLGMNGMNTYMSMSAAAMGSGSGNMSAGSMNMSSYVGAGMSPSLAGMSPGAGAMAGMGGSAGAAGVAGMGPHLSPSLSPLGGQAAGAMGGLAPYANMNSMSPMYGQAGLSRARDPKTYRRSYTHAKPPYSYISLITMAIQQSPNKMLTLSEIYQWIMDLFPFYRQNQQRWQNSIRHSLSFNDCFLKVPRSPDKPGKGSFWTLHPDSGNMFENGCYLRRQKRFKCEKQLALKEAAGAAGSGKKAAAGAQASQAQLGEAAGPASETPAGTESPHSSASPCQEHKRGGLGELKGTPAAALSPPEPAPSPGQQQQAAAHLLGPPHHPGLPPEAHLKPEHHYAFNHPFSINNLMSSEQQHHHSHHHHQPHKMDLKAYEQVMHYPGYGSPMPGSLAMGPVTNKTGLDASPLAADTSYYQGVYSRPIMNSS
Heat shock factor protein 1 (Homo sapiens), sequence (Q00613 whole entry, looked up): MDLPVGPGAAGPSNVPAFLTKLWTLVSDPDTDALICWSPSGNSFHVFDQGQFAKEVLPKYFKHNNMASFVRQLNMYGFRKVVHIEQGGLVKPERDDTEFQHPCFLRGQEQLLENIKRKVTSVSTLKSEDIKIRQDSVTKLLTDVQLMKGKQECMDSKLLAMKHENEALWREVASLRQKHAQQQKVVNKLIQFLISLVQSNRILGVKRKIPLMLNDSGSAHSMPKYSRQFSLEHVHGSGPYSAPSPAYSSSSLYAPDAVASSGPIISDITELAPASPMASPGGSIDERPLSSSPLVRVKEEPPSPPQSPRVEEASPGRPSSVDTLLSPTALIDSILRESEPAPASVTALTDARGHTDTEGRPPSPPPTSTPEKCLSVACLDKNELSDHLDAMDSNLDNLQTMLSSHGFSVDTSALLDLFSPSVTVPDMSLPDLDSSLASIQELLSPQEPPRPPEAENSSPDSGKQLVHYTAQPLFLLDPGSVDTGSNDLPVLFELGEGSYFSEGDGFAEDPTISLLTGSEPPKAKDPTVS

As for `N#CSCSc1nc2ccccc2s1`, the figures for the AC50 in [1], in experiment [12] and in experiment [18] were 6.89 µM (active), 3.07 µM (active) and 11.1 µM (active), respectively. Moreover, the outcome in [1], in experiment [2], in experiment [3], in [4], in [5] and in experiment [6] was inactive. For the same compound, the call in experiment [7], in experiment [8], in [9], in [10], in experiment [11] and in experiment [12] was inactive. The compound was classed as inactive in experiment [13], in experiment [14], in [15], in experiment [16], in experiment [17] and in experiment [18].

Turning to `COC(=O)c1c(Cl)nn(C)c1S(=O)(=O)NC(=O)Nc1nc(OC)cc(OC)n1`, the outcome in experiment [1], in experiment [2], in [3], in experiment [4], in experiment [5] and in experiment [6] was inactive. Also, the result in experiment [7], in [8], in [9], in experiment [10], in experiment [11] and in experiment [12] was inactive. In addition, the compound was called inactive in experiment [13], in [14], in experiment [15], in [16], in [17] and in [19]. The outcome in [18] was inactive.

In the case of `Cc1nn(C)c(Oc2ccccc2)c1C=NOCc1ccc(C(=O)OC(C)(C)C)cc1`, the result in experiment [1], in experiment [2], in experiment [4], in experiment [5], in [6] and in [7] was inactive. Moreover, the compound was classed as inactive in [8], in experiment [9], in experiment [10], in [11], in experiment [12] and in [13]. For the same compound, the outcome in [14], in experiment [15] and in experiment [16] was inactive. For the same compound, the figures for the AC50 in experiment [3], in experiment [20] and in [17] were 0.934 µM (active), 9.45 µM (active) and 1.88 µM (active), respectively.
